PubChem BioAssay AID488890 (Southern Research Specialized Biocontainment Screening …, 2010)
Hit rate of the full screen: of about 320,000 compounds, about 1,300 (0.41%) were called active. Not shown: some 3% with an inconclusive outcome. No rule for the calls is given here. A selection follows. Measured potencies and affinities stand elsewhere.

experiment: growth inhibition of non-replicating M. tuberculosis (AID 488890); settings: Mycobacterium tuberculosis non-replicating, at 25 µM, stronger effect = higher value;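 also: plate controls were DMSO cells for no effect and high antibiotic wells for full effect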

Row | Compound | inhibition
1 | COc1ccc(-c2[nH]nc3c2C(c2ccc(OC(=O)N4CCOCC4)cc2)C(C#N)=C(N)O3)cc1 (stereo not drawn) | 13.2%
2 | CCc1cccc(C)c1NC(=O)CN(C)Cc1ccccc1F | 23.6%
3 | C[C@H](CO)N1C[C@H](C)[C@@H](CN(C)C(=O)Nc2ccc(C(F)(F)F)cc2)Oc2c(NC(=O)Nc3ccccc3)cccc2C1=O | 32.4%
4 | CC1CCN(CCCOc2ccc(Br)cc2Cl)CC1 | 33.5%
5 | Cc1ccc(OCCCCN2CCC(C)CC2)c(Br)c1 | 49.3%
6 | Cc1ccc(C)c(NC(=S)NCCc2c[nH]c3ccccc23)c1 | 67%
7 | Clc1ccc2nc(CSc3ncn[nH]3)cn2c1 | -31.7%
8 | O=[N+]([O-])c1ccc2nc(SCc3cn4cccnc4n3)[nH]c2c1 | -20.2%
9 | c1ccc2[nH]c(SCc3cn4ccccc4n3)nc2c1 | -0.59%
10 | NC(=O)CSc1nc2ccc([N+](=O)[O-])cc2[nH]1 | 3.31%
11 | CCC(CO)NCc1sccc1C (stereo not drawn) | -5.31%
12 | Cc1cccc(C(=O)NC(=S)Nc2ccc(S(=O)(=O)N3CCN(C)CC3)cc2)c1 | 52.2%
13 | O=C(N/N=C/c1cc(Cl)cc([N+](=O)[O-])c1O)c1cc(-c2ccccn2)nc2ccccc12 | 4.78%
14 | O=[N+]([O-])c1cc(/C=N\Nc2ccccn2)ccc1Cl | -14.6%
15 | COc1cccc(/C=N/Nc2ncccc2[N+](=O)[O-])c1OC | 1.4%
16 | Cc1c(O)ccc(/C=N/Nc2ncccc2[N+](=O)[O-])c1O | -1.95%
17 | COc1cc(/C=N/Nc2nc3ccccc3s2)cc([N+](=O)[O-])c1O | 22%
18 | Cc1cc(C(=O)N/N=C/c2cc(Cl)cc([N+](=O)[O-])c2O)c2ccccc2n1 | 54.6%
19 | CN(C(=O)COC(=O)c1ccccc1SCC(=O)N1CCCC1)C1CCS(=O)(=O)C1 (stereo not drawn) | -9.96%
20 | Cc1ccccc1CCNC(=O)C1CC(O)CN1C(=O)Nc1ccccc1 (stereo not drawn) | -7.09%
21 | O=S(=O)(NCc1ccccc1F)c1cccc(S(=O)(=O)N2CCOCC2)c1 | -6.99%
22 | O=C(NC(=S)Nc1ccc(Cl)cn1)c1cc([N+](=O)[O-])ccc1N1CCOCC1 | 5.35%
23 | Cc1ccc(S(=O)(=O)N2CCN(C(=O)c3ccccc3)CC2)cc1 | 9.38%
24 | COc1ccc(CCNC(=O)C(=O)c2c(C)[nH]c3ccccc23)cc1 | 12%
25 | NC(=O)NCCC1=CCCCC1 | -8.64%

Row | Compound | inhibition
26 | O=C(NCCc1ccccc1)c1ccc(Br)o1 | 73.4%
27 | O=C(NCCC1=CCCCC1)c1ccc(Cl)cc1 | 76.5%
28 | COc1ccc(C(=O)NCCC2=CCCCC2)cc1 | 71.4%
29 | CCN(CC)C(=O)c1cccc(NC(=O)c2cc(-c3ccccn3)nc3ccccc23)c1 | 57%
30 | Cc1nnc2sc(SCC(=O)Nc3ccc(Br)cc3)nn2c1=O | -4.78%
31 | CCOc1ccccc1C(=O)NC1CC2CCCC(C1)N2C1CC1 (stereo not drawn) | 0.26%
32 | CCOc1ccc(S(=O)(=O)N2CCOCC2)cc1NC(=O)CN1C(=O)NC(C)(c2ccccc2)C1=O (stereo not drawn) | 6.19%
33 | Cc1nc(Sc2ccccc2)c(C#N)c(C)c1[N+](=O)[O-] | 16.8%
34 | Nc1ncnc(Sc2ccccc2)c1[N+](=O)[O-] | 67.8%
35 | C#CCN(CC=C)C(=O)c1ccc(OC2CCN(S(=O)(=O)N(C)C)CC2)cc1 | -9.64%
36 | Cc1ccnc(NC(=O)C2COc3ccccc3O2)c1 (stereo not drawn) | 2.12%
37 | O=C(COC(=O)C1COc2ccccc2O1)Nc1cccc(Cl)c1 (stereo not drawn) | 6.42%
38 | O=C(Nc1ccncc1)C1COc2ccccc2O1 (stereo not drawn) | 29.1%
39 | O=C(CCC1COc2ccccc2O1)Nc1ccc(Cl)cn1 (stereo not drawn) | 79.7%
40 | O=C(Nc1ccccn1)C1COc2ccccc2O1 (stereo not drawn) | 77%
41 | CC1CCCN(C(=O)C2COc3ccccc3O2)C1 (stereo not drawn) | 57.7%
42 | Cc1cccc(NC(=O)C2COc3ccccc3O2)n1 (stereo not drawn) | 75.7%
43 | O=C(C1COc2ccccc2O1)N1CCCC1 (stereo not drawn) | 70.2%
44 | CCOC(=O)CNC(=O)CN1CCC(c2nc3ccccc3[nH]2)CC1 | -5.38%
45 | COc1ccc(N/C=C/C(=O)c2ccc(Oc3ncccn3)cc2)cc1 | -0.22%
46 | C/C(CC(=O)NC1CCCCC1)=N\NC(=O)Cc1ccc(-c2ccccc2)cc1 | 9.13%
47 | O=C(C1=C[C@@H](c2ccccc2)C[C@@H](OCc2ccc(CO)cc2)O1)N1CCN(Cc2ccc3c(c2)OCO3)CC1 | 38.2%
48 | O=C(CNC(=O)Cc1ccccc1)NCC(=O)OCc1ccc(C(=O)c2ccccc2)cc1 | 4.67%
49 | COc1ccc(-n2nc(C(=O)NCC(=O)NCc3cccc(F)c3)c3ccccc3c2=O)cc1Cl | -7.9%
50 | O=S(=O)(c1ccc2nc(COc3ccccc3)[nH]c2c1)N1CCOCC1 | -3.8%

Row | Compound | inhibition
51 | CC(C)(C)C(=O)CN1C2=NCCCN2c2ccccc21 | 12.1%
52 | CCOc1ccc(N(CC(=O)NCc2ccccc2)S(=O)(=O)c2ccc(C)cc2)cc1 | 0.73%
53 | COC(=O)c1ccc(C)c(NC(=O)C2COc3ccccc3O2)c1 (stereo not drawn) | 57.8%
54 | CCN(CC1COc2ccccc2O1)C(=S)NC1CC2CCC1C2 (stereo not drawn) | 0.66%
55 | COC(=O)c1ccccc1NC(=O)C1COc2ccccc2O1 (stereo not drawn) | 59.7%
56 | CC1CCCC(NC(=O)C2COc3ccccc3O2)C1C (stereo not drawn) | 17.1%
57 | Cc1[nH]c2ccccc2c1C(=O)C(C)OC(=O)c1ccccc1NCCO (stereo not drawn) | 17.8%
58 | CCCCN(Cc1ccco1)S(=O)(=O)c1csc(C(N)=O)c1 | 38.5%
59 | CSc1ccccc1C(=O)N(C)C(c1ccccc1)c1ccccc1 | 13.8%
60 | CCNc1nc(NC(C)C)nc(SCCOc2ccc(C)cc2)n1 | 6.84%
61 | Cc1cc(OCCCn2ccnc2)cc(C)c1Cl | -6.72%
62 | C=CCc1cc(C)ccc1OCCCn1ccnc1 | 26.9%
63 | Clc1ccc(SCCCCn2cncn2)cc1 | 26.1%
64 | Cc1cc(C)cc(OCCCn2ccnc2)c1 | 76%
65 | Clc1ccc(SCCn2ccnc2)cc1 | 71.2%
66 | Cc1cc(OCCCn2ccnc2)ccc1[N+](=O)[O-] | 39.3%
67 | Cc1ccc(OCCCn2ccnc2)cc1C | 70.8%
68 | C=CCc1cc(Cl)ccc1OCCn1ccnc1 | 31.9%
69 | CS(=O)(=O)N1CCC(C(=O)NCCN2CCN(Cc3ccccc3)CC2)CC1 | -1.43%
70 | Cc1ccc(-c2csc(N3CCC[C@@H]3C(=O)NCCn3c(C(F)(F)F)nc4ccccc43)n2)cc1 | 42.9%
71 | C[C@@H](NC(=O)c1nc[nH]c1C(=O)N[C@H](C)c1ccccc1)c1ccccc1 | 66%
72 | O=C(O)c1ccc2c(=O)n3cc(C(=O)c4ccccc4O)cc(Cl)c3nc2c1 | -0.88%
73 | Fc1ccc2c(c1)C(c1ccncc1)=NNC(c1ccc(Br)cc1)=N2 | 21.1%
